# Source: PubChem BioAssay AID642 (Vanderbilt High Throughput Screening Facility, 2007)
# Out of some 2,200 compounds screened, about 2,000 (91%) were called active. So high a share suggests a set chosen from earlier hits. These entries were drawn from the full list. A number with no mark means an inactive call.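 The calls were made as follows: active = luminescence in either of two replicates above the same-plate mean plus 3 SD of the low-dose dopamine control; inactive = the rest.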
# Molecular target: D(1A) dopamine receptor (Homo sapiens) (UniProt P21728)
# Test: D1 receptor positive allosteric modulators, retest, confirmation, cell-based, HEK293 D1, CRE-luciferase, duplicate (AID 642)
# Settings: dopamine EC30 potentiation, at 10 µM, hits give high values
# D(1A) dopamine receptor (Homo sapiens), sequence (P21728 whole entry, looked up): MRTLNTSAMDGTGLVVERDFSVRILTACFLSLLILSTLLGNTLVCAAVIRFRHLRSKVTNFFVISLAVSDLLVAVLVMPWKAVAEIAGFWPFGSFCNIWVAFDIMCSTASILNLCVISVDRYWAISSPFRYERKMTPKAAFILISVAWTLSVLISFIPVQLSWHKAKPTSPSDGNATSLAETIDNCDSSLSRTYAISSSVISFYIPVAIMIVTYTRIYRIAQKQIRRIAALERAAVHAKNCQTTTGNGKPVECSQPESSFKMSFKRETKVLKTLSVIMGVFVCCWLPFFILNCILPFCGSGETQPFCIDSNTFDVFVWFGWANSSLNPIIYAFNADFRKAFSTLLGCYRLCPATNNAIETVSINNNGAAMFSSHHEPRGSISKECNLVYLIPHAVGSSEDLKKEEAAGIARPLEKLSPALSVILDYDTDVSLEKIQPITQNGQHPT
row,Structure (SMILES),luminescence
1,COc1ccc(S(=O)(=O)N(C)CC(=O)Nc2ccc3c(c2)OCCO3)cc1OC,7550 (active)
2,CCOC(=O)c1c(NC(=O)CSc2nnc(CN3CCOCC3)n2C)sc2c1CCCC2,11600 (active)
3,CCCn1c(=NC(C)=O)c(C(=O)OCC)cc2c(=O)n3ccccc3nc21,9880 (active)
4,N#CCCN1CCN(S(=O)(=O)c2ccc(S(=O)(=O)NC3CCCCC3)cc2)CC1,5770 (active)
5,CCn1cc(C(=O)NCC2COc3ccccc3O2)c2cc(OC)c(OC)cc2c1=O (stereo not given),9310 (active)
6,N#Cc1c(N)sc2c1CCN(C(=O)OCc1ccccc1)C2,11700 (active)
7,CC1CCN(c2nc3c(c(=O)[nH]c(=O)n3C)n2CCCc2ccccc2)CC1,14000 (active)
8,CC1Oc2ccccc2N(Cc2cccnc2)C1=O (stereo not given),10900 (active)
9,COc1ccc(S(=O)(=O)Nc2ccc(S(=O)(=O)N3CCCCC3)cc2)cc1OC,13000 (active)
10,Cn1c(=O)c2cn(-c3cccc4ccccc34)cc2n(C)c1=O,8890 (active)
11,COc1ccc(-c2nnn(Cc3nc(N)nc(N4CCCCC4)n3)n2)cc1,12600 (active)
12,COc1ncnc2c1N=C1CC(C)(C)CC(N)=C1S2,8600 (active)
13,FC(F)(F)c1cc(-c2ccco2)nc(N2CCOCC2)n1,24200 (active)
14,CC(=O)OC(C)C[N+](C)(C)C (stereo not given),6620 (active)
15,CCOC(=O)c1cc2n(c1C)-c1ccccc1C2=O,9350 (active)
16,COc1ccc(NC(=O)C2CCCN(S(=O)(=O)c3cccc4cccnc34)C2)cc1OC (stereo not given),13800 (active)
17,C=CCn1cnc2scc(-c3ccccc3)c2c1=O,16400 (active)
18,CCc1ccc2oc(=O)cc(CN3CCCCC3C)c2c1 (stereo not given),10700 (active)
19,COc1ccc(-c2nnc(SCC(=O)NC3CCCCC3)o2)cc1OC,12200 (active)
20,COc1ncnc2sc3c(c12)CCCC3,9980 (active)

row,Structure (SMILES),luminescence
1,CCOC(=O)/C=c1\s/c(=C\c2ccccc2OC)c(=O)n1CC(=O)N1CCOCC1,15600 (active)
2,CCOc1ccc(Nc2oc(Cc3ccccc3)nc2C#N)cc1,10900 (active)
3,COC(=O)C1=C(C)NC2=C(C(=O)c3ccccc32)C1c1ccc(-c2ccc(C(=O)O)cc2)o1 (stereo not given),12100 (active)
4,CC(=O)Nc1cccc(Oc2cc(C#N)c(C#N)cc2N2CCOCC2)c1,18800 (active)
5,C/C(=C\C(=O)c1ccccc1)Nc1cccc(O)c1,3550 (active)
6,COc1ccc(Nc2oc(-c3ccccc3Cl)nc2C#N)cc1,15100 (active)
7,Cc1cc(C)c2c(n1)nn1c(-n3ccnc3)cc(C)nc21,11600 (active)
8,COC(=O)c1ccccc1NC(=O)C1CCN(S(=O)(=O)c2cc(OC)ccc2OC)CC1,13600 (active)
9,CC(C)c1cc(C(=O)O)on1,5510
10,CCCSc1nc2c(c(=O)[nH]c(=O)n2C)n1CCc1ccccc1,24800 (active)
11,C/C(Cl)=C\Cn1c(Nc2cccc(C)c2)nc2c1c(=O)n(C)c(=O)n2C,12000 (active)
12,CCOc1cc(-c2noc(CCC(=O)N3CCOCC3)n2)ccc1OC,10500 (active)
13,c1coc(-c2nc3nc4ccccc4n3nc2-c2ccco2)c1,14000 (active)
14,CCCN1Cc2cccc(C(=O)NCc3ccccc3)c2C1=O,12000 (active)
15,O=C(NCc1ccccn1)c1ccc2nc(-c3ccco3)c(-c3ccco3)nc2c1,10400 (active)
16,N#CCSc1nc2ccccc2c(=O)n1-c1ccccc1,19300 (active)
17,O=c1cc(-c2ccccc2)nc(N2CCCCC2)[nH]1,12700 (active)
18,COc1ccc(-c2nnco2)cc1OC,10800 (active)
19,CCOc1ccccc1C1CC(c2ccccc2)Nc2nc(N)nn21 (stereo not given),10100 (active)
20,CCOc1ccc2[nH]c(=O)c(C(c3nnnn3CCOC)N3CCOCC3)cc2c1 (stereo not given),5420
